Mot1-301 SUMO: inhibitors of SUMOylation pathway: yeast Mot1-301 growth rescue. S. cerevisiae Mot1-301 growth rescue, ATP luminescence, 38.5C; percent above DMSO median, 100 means doubled. growth rescue, % at 18.8 µM. 320,000 tested, 1% active;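 active means every valid replicate shows activation above 250% relative to neutral control wells; inactive means the rest, any valid replicate at or below 250%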;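 further: OY570 slx delta 5 strain wells were the positive control but not used for scaling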
AHR act: activators of human aryl hydrocarbon receptor; P35869; AHR-responsive luciferase reporter cells, luminescence; activation, % at 5 µM; 320,000 tested, 2.5% active; AID 2796; in the data active means activation above about 47%;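 further: 0% = vehicle wells and 100% = reference agonist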
Efflux pump mplx: antifungal efflux pump inhibition, Nile Red retention; 330,000 tested, 0.44% active; AID 485275; S. cerevisiae Candida pump triplex; inhibition, % at 10 µM;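 active means plate passing quality check with inhibition over a set limit, or well fluorescence over plate mean plus 4 SD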;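 further: Nile Red retained in pooled yeast measured as flow cytometry median fluorescence; 0% = buffer negative control and 100% = Enniatin B positive control; higher means more Nile Red kept so more efflux inhibition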
ALR H2O2 inh: inhibitors of human sulfhydryl oxidase ALR; P55789; purified ALR, DTT oxidation, H2O2 HRP-luminol luminescence; inhibition, % (test concentration not listed); 290,000 tested, 3.8% active; AID 485317;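 active means mean replicate inhibition above about 79%, with every replicate also reaching it, limit read from the data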
A1 inh: inhibitors of the anti-apoptotic protein A1, read as caspase activation | MEF A1-2A-BIM cells, Caspase-Glo 3/7 luminescence, 3 h; percent of clofoctol response, vehicle zero | AID 2462 | 330,000 tested, 0.066% active | caspase activation, % (no concentration beside the values);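 active means over half of replicate activation scores above 10%, or exactly half above 10 with the replicate mean above 10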
VLA-4 inh: inhibition in a human VLA-4 binding assay; P13612; VLA-4 expressing cells, ligand binding flow cytometry; inhibition, % (about 7 µM as worked out from the volumes in the protocol); 330,000 tested, 0.2% active; AID 2557; in the data active means inhibition above about 50%
Target sequence (P13612 whole entry, looked up): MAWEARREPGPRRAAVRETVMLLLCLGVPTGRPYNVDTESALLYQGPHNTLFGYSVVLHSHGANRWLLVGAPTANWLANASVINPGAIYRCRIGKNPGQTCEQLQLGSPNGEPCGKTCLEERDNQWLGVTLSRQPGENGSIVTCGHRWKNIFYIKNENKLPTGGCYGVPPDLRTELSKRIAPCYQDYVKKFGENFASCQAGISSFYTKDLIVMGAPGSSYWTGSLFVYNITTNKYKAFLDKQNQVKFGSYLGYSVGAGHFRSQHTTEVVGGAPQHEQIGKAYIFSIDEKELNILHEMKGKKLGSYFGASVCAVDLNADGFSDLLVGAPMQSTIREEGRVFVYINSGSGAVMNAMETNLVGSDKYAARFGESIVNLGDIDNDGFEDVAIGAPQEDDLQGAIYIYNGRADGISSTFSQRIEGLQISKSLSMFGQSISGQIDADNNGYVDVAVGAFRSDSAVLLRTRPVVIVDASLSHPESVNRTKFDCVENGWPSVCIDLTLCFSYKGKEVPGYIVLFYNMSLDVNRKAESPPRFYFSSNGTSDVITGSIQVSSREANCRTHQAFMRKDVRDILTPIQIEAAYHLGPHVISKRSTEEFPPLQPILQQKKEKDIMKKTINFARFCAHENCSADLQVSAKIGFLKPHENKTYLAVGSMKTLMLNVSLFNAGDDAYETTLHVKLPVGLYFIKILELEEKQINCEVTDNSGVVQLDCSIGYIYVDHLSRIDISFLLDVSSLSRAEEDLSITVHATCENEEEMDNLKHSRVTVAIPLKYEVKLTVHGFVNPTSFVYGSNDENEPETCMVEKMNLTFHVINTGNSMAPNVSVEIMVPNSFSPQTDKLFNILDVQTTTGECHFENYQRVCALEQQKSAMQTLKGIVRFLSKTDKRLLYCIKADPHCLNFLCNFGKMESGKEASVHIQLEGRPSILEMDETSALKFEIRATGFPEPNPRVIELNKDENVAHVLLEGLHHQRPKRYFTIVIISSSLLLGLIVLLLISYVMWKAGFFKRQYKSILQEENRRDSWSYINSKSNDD
* hit, by the source's call; ? = inconclusive; · = not tested or not shown; + = active, no number. In the library only some 7.2% were active in any assay of this set; here they are far more common.

SMILES | Mot1-301 SUMO | AHR act | Efflux pump mplx | ALR H2O2 inh | A1 inh | VLA-4 inh
CCCCC(CC)C(=O)N1CCN(C(=O)c2ccco2)CC1 (stereo not drawn) | · | -1 | 0 | · | 0 | 20
O=[N+]([O-])c1ccc(N2CCN(c3ccccc3)CC2)nc1 | 20 | 5 | 0 | · | 0 | 6
Cc1cc(Cl)nc2ccc(Cc3ccc4nc(Cl)cc(C)c4c3)cc12 | -1 | 5 | 0 | -23 | 1 | -6
Cc1cc(C)c2ccc3c(C)c(C)nc3c2[nH]1 | -13 | 68* | 0 | -26 | 0 | 8
O=[N+]([O-])c1ccc(Nc2nc(N/N=C/c3cccc(F)c3)nc(N3CCCC3)n2)cc1 | -8 | 145* | 0 | -1 | 1 | -8
CCOC(=O)C(=NCC1CCCO1)NNc1cc(Cl)ccc1Cl (stereo not drawn) | 88 | 0 | 0 | 99* | 2 | 3
Cc1ccc(Cl)cc1-n1ncc2c(NNC(=O)c3ccco3)ncnc21 | 348* | -4 | 0 | · | 0 | -2
C(=Nc1ccc(N2CCOCC2)cc1)c1c[nH]c2ccccc12 | 327 | 17 | 0 | 99* | 0 | -11
Cc1ccc(-c2ccc(/C=C(\C#N)C(N)=S)n2C)cc1 | 3 | 79* | 0 | · | 0 | -4
c1ccc(SCc2nc3ccccc3[nH]2)cc1 | -7 | 11 | 0 | 25 | -6 | 2
Cc1ccccc1N1CCN(S(=O)(=O)c2nnc(NC(=O)c3ccco3)s2)CC1 | 10 | -3 | 0 | 14 | 0 | 7
CC1CCN(C(=O)c2ccc3c(c2)OCO3)CC1 | 5 | 5 | 0 | -3 | 0 | 15
CCCC(=O)Nc1c(C(=O)OCC)[nH]c2ccccc12 | 139 | 58* | 0 | -4 | 1 | -15
Cc1noc2ncnc(Sc3ccc(Cl)cc3)c12 | 324* | 2 | 0 | 80* | 1 | 6
COc1ccccc1C(=O)Nc1nnc(SCC(=O)Nc2ccc3c(c2)oc2ccccc23)s1 | 0 | 5 | 0 | -9 | -6 | 2
O=C(Cc1cccs1)NCCSc1c(-c2ccc(Cl)cc2)[nH]c2ccccc12 | 1 | 51* | 0 | -22 | 1 | 8
CC(=O)Nc1ccc(C2=NN(c3ccccc3)C(c3ccccc3)C2)cc1 (stereo not drawn) | 239 | 2 | 1 | 96* | 0 | 14
CCN(CC)CCSc1nc(O)c(Cc2ccccc2)c(=O)n1-c1ccccc1 | 53 | 0 | 0 | 0 | 0 | 0
O=C(NC1CC1)c1ccc(CSCc2ccccc2Cl)o1 | -10 | -1 | 0 | 84* | 0 | -7
COc1ccc(Oc2c(-c3ccc(O)cc3O)n[nH]c2C)cc1 | 132 | 13 | 0 | 90* | 1 | 33
O=C(CCc1nc(-c2ccc(Cl)cc2)no1)NC1CCCC1 | 6 | 4 | 0 | 0 | 0 | 7
O=C(Nc1ccccc1)Nc1ccc2ccccc2c1 | 2 | 12 | 0 | 3 | -3 | 11
Cn1c(CO)cnc1SCC(=O)c1ccc(F)cc1 | 188 | 0 | 0 | · | -2 | 33
COc1ccc(N2CCN(C(=O)CNC(=O)Cc3ccccc3)CC2)cc1 | 1 | 0 | 0 | 79* | 0 | -1
N#CC(C#N)=C/C=C(\Nc1ccc(Cl)cc1)c1ccc(Cl)cc1 | 5 | 120* | 0 | -1 | 1 | 17
SMILES | Mot1-301 SUMO | AHR act | Efflux pump mplx | ALR H2O2 inh | A1 inh | VLA-4 inh
Cc1ccn(Cc2n[nH]c(=S)n2Cc2ccccc2)n1 | -22 | -2 | 0 | 91* | -1 | 2
CN(Cc1cn(-c2ccccc2)nc1-c1ccc(Cl)cc1)C(=O)CCC(=O)O | 1 | 9 | 0 | 3 | 1 | 26
Nc1ccc2nc(CCCCCCc3nc4ccc(N)cc4[nH]3)[nH]c2c1 | 2 | -3 | 0 | 57 | 2 | 12
O=C(CCC(=O)N1CCOc2ccc(Cl)cc21)NCCCN1CCN(Cc2ccccc2)CC1 | -7 | -1 | 0 | -35 | -1 | -7
CCCCNC(=O)CC1N=C2c3ccccc3N=C(SCC(=O)Nc3ccc(OC)cc3)N2C1=O (stereo not drawn) | · | 4 | 0 | 96* | -1 | -5
CC(C)CC1c2[nH]c3ccccc3c2CCN1C(=O)C1CCOCC1 (stereo not drawn) | -3 | 15 | 0 | 2 | 0 | 11
CCOc1ccccc1C1CC(=O)Nc2cc(C)c(C)cc21 (stereo not drawn) | 1 | 34 | 0 | -12 | 1 | 0
COc1cc(C)nc(OCCNS(=O)(=O)c2cc(C)ccc2C)n1 | · | 5 | 0 | 1 | 0 | 3
O=C(c1ccccc1)c1ccc(OCCCN2CCCC2)cc1 | + | 4 | 0 | -36 | 0 | 1
Oc1ccccc1/C=N/n1c(-c2ccccc2)n[nH]c1=S | 13 | 3 | 0 | 98* | 0 | 13
COc1ccc(-c2cnn(-c3ccccc3)c2N)cc1OC | 2 | -8 | 0 | 90* | 0 | 1
CN(C)c1ccc(P(=O)(CC(=O)N/N=C/c2ccc(C#N)cc2)OCCCl)cc1 (stereo not drawn) | 5 | 3 | 0 | -8 | 0 | 6
Cc1nn(C(C)C(=O)N2CCOCC2)c(C)c1[N+](=O)[O-] (stereo not drawn) | 356 | -3 | 1 | · | -1 | 8
FC(F)(F)c1cc(Oc2ccc(Cl)cc2)ncc1-c1nnc(-c2ccc(Cl)cc2)o1 | -5 | -2 | 0 | · | 0 | -15
Clc1ccc(C(Cn2ccnc2)OCc2c(Cl)cccc2Cl)c(Cl)c1 (stereo not drawn) | 346* | 11 | 0 | -2 | 3 | 19
CN(C)CCn1c2c(c(SCC(=O)Nc3ccccc3)nc1=O)CCCC2 | -4 | 2 | 0 | 47 | 0 | 16
CC(C)(C)c1ccc(-n2ncc3c2CCCC3NC(=O)C2(C(N)=O)CC2)cc1 (stereo not drawn) | 276 | -7 | 0 | · | -3 | 6
CCCC(=O)Nc1ccc2nc(SCC(=O)Nc3nccs3)sc2c1 | 158 | 2 | 0 | 99* | 0 | 4
CCCCN(C)S(=O)(=O)c1ccc(C(=O)Nc2nnc(C3=COCCO3)o2)cc1 | 2 | -3 | 0 | 91* | 0 | -9
Cc1cccc(C(=O)Nc2sc(C)c(-c3ccccc3)c2C#N)c1 | -9 | 50* | 0 | -4 | 0 | -7
O=[N+]([O-])c1ccccc1/C=C/C=N/n1c(-c2ccccc2)n[nH]c1=S | · | 17 | 0 | ? | 0 | 20
COc1ccc2nc(NC(=O)C3COc4ccccc4O3)sc2c1 (stereo not drawn) | 27 | 1 | -1 | · | -2 | 39
COCC(=O)Nc1cc(C)cn(Cc2c(F)cccc2Cl)c1=O | -4 | 1 | 0 | -11 | 0 | 17
O=[N+]([O-])c1cc(S(=O)(=O)N2CCCC2)ccc1O | 3 | 1 | 0 | -25 | 0 | 5
